Consider eight compounds from PubChem BioAssay (NCI).

This is part of a sample that, as a whole, favours compounds with a hit. Of some 83,000 tested, about 20% had one in any assay.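 How to read the values: 0–100, growth inhibition (40 = 60% inhibited); 0, no net growth; -100 to 0, cell death (-40 = 40% of starting cells died; -100 = all dead).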 Unmarked numbers belong to inactive results. Calls of active or inactive are those of the source. The calls were made as follows: active = growth percent below 10; inactive = the rest.

Some test systems named below: HCT-15 colon; HT29 colon; SNB-75 CNS; SNB-19 CNS; U251 CNS; PC-3 prostate; SK-MEL-5 melanoma; UACC-62 melanoma; LOX IMVI melanoma; SK-MEL-28 melanoma; SK-MEL-2 melanoma; EKVX NSCLC; SN12C renal; UO-31 renal; TK-10 renal; ACHN renal; CAKI-1 renal; A498 renal; CCRF-CEM leukemia; MOLT-4 leukemia.
Common to all, as to assay: NCI-60 one-dose screen, 48 h (100 = growth as untreated, 0 = no growth, -100 = all killed)
Common to all, as to conditions: 10 µM unless noted

On to `Fc1ccc2nc3c(cc2c1)CSc1nnc(-c2ccc[nH]c2=S)n1N3`, for which the growth is 104% in the assay with HCT-15 colon; 108% with HT29 colon; 75.8% with SNB-75 CNS; 98.1% with SNB-19 CNS; 107% in the assay on U251 CNS; 91.5% with PC-3 prostate. The growth is 96.4% in the assay on SK-MEL-5 melanoma; 91.7% in the assay with UACC-62 melanoma; 96.1% with LOX IMVI melanoma; 102% in the assay on SK-MEL-28 melanoma; 98.3% with SK-MEL-2 melanoma; 94.2% in the assay on EKVX NSCLC. Also, the growth with SN12C renal was 98.2%; in the assay with UO-31 renal it was 82%; in the assay with TK-10 renal, 110%; in the assay with ACHN renal, 94%; with CAKI-1 renal it was 83.8%; with A498 renal, 92.1%. For the same compound, the growth in the assay with CCRF-CEM leukemia is 98.9%.
For `CCC(C)N(CCNc1cc(OC)cc2cccnc12)CCC(C)C` (centres undefined), the growth is 76.6% in the assay on HCT-15 colon; 55.6% in the assay with HT29 colon; 100% with SNB-75 CNS; 96.2% with SNB-19 CNS; 84% with U251 CNS; 79.3% with PC-3 prostate. Moreover, the growth with SK-MEL-5 melanoma was 95.2%; in the assay on UACC-62 melanoma it was 94.2%; with LOX IMVI melanoma, 86%; in the assay on SK-MEL-28 melanoma, 99.7%; with SK-MEL-2 melanoma, 90%; with EKVX NSCLC, 92.2%. Also, the growth with SN12C renal is 93.5%; in the assay with UO-31 renal it was 77.8%; in the assay on TK-10 renal it was 96.7%; with ACHN renal, 75.2%; in the assay with CAKI-1 renal, 90.8%; in the assay with A498 renal, 72.9%. Further, the results for the growth in the assay on CCRF-CEM leukemia and in the assay on MOLT-4 leukemia were 109% and 83.9%, respectively.
With `N/C(=N\N=C\c1cc2ccccc2[nH]1)N/N=C/c1cc2ccccc2[nH]1`, the growth is 93.5% in the assay on HCT-15 colon; 95.7% in the assay on HT29 colon; 85.9% with SNB-75 CNS; 97.6% with SNB-19 CNS; 101% in the assay with U251 CNS; 89.3% in the assay on PC-3 prostate. Also, the growth in the assay with SK-MEL-5 melanoma was 84.9%; in the assay on UACC-62 melanoma it was 99.2%; in the assay with LOX IMVI melanoma it was 98.4%; in the assay with SK-MEL-28 melanoma, 103%; with SK-MEL-2 melanoma, 100%; in the assay on EKVX NSCLC it was 79.7%. Besides, the growth in the assay with SN12C renal is 89.9%; in the assay with UO-31 renal it was 74.1%; with TK-10 renal it was 116%; in the assay on ACHN renal it was 109%; in the assay with CAKI-1 renal, 87.3%; in the assay with A498 renal, 95.6%. Also, the growth in the assay on CCRF-CEM leukemia was 84.4%.
As to `COc1ccc(NS(=O)(=O)c2ccc(C)cc2)c([N+](=O)[O-])c1`, the growth is 107% in the assay with HCT-15 colon; 107% with HT29 colon; 105% in the assay with SNB-75 CNS; 102% in the assay with SNB-19 CNS; 93.3% in the assay with U251 CNS; 97.5% with PC-3 prostate. The growth with SK-MEL-5 melanoma is 96.8%; in the assay on UACC-62 melanoma it was 86%; with LOX IMVI melanoma, 95.2%; in the assay with SK-MEL-28 melanoma it was 107%; with SK-MEL-2 melanoma, 110%; in the assay with EKVX NSCLC, 101%. Besides, the growth was 88.2% in the assay on SN12C renal; 86.3% in the assay on UO-31 renal; 99.7% with TK-10 renal; 95.4% in the assay with ACHN renal; 98.2% with CAKI-1 renal; 80% in the assay on A498 renal. Moreover, the growth is 97% in the assay with CCRF-CEM leukemia and 96.3% in the assay with MOLT-4 leukemia.
In the case of `Cc1cc(NC(=O)c2cnc(N3CCN(CCOCCOCCOCCOCCC(=O)N[C@H](C(=O)N4C[C@H](O)C[C@H]4C(=O)N[C@@H](C)c4ccc(-c5scnc5C)cc4)C(C)(C)C)CC3)cn2)c2ncccc2c1`, the growth in the assay on HCT-15 colon was 60.5%; in the assay on HT29 colon, 5.72% (active); in the assay on SNB-75 CNS, 6.69% (active); in the assay on SNB-19 CNS, 27.7%; in the assay with U251 CNS, 4.36% (active); with PC-3 prostate it was 1.95% (active). For the same compound, the growth was -41.1% (active) in the assay on SK-MEL-5 melanoma; -57.1% (active) in the assay on UACC-62 melanoma; -85.8% (active) with LOX IMVI melanoma; -75.1% (active) in the assay with SK-MEL-28 melanoma; -17.8% (active) with SK-MEL-2 melanoma; 60% with EKVX NSCLC. Moreover, the growth was -2.01% (active) with SN12C renal; 75.8% in the assay on UO-31 renal; 69.3% in the assay with TK-10 renal; 37.9% with ACHN renal; 42.9% in the assay on CAKI-1 renal; 78.6% with A498 renal. Further, the growth with CCRF-CEM leukemia is -1.88% (active).
Take `O=C(N/N=C/c1cccc(O)c1)c1ccccc1Nc1cccc(C(F)(F)F)c1`: the growth in the assay on HCT-15 colon is 72.2%; in the assay on HT29 colon, 106%; in the assay on SNB-75 CNS, 79.7%; with SNB-19 CNS, 88.1%; in the assay on U251 CNS, 82.4%; in the assay with PC-3 prostate, 81.9%. The growth in the assay on SK-MEL-5 melanoma was 82.5%; in the assay on UACC-62 melanoma it was 80.7%; in the assay with LOX IMVI melanoma, 66.7%; in the assay with SK-MEL-28 melanoma, 96.6%; in the assay on SK-MEL-2 melanoma, 111%; in the assay on EKVX NSCLC, 69.9%. The growth was 93.5% in the assay on SN12C renal; 58% with UO-31 renal; 97.5% in the assay with TK-10 renal; 95.4% in the assay with ACHN renal; 36.9% with CAKI-1 renal; 92.3% in the assay on A498 renal. Also, in the assay on CCRF-CEM leukemia, the growth was 3.83% (active).
Consider `CCCCc1ccc(Nc2nnc(SCC(=O)NC(=O)NCC)s2)cc1`, for which the growth in the assay with HCT-15 colon is 99.9%; with HT29 colon, 103%; with SNB-75 CNS, 83%; in the assay with SNB-19 CNS, 119%; with U251 CNS it was 96%; in the assay with PC-3 prostate it was 91%. Further, the growth in the assay with SK-MEL-5 melanoma is 103%; with UACC-62 melanoma it was 78.2%; in the assay on LOX IMVI melanoma it was 94.1%; with SK-MEL-28 melanoma, 105%; in the assay on SK-MEL-2 melanoma it was 90.8%; in the assay with EKVX NSCLC, 110%. The growth was 97% with SN12C renal; 84.4% with UO-31 renal; 107% in the assay with TK-10 renal; 101% with ACHN renal; 115% in the assay with CAKI-1 renal; 96.6% in the assay on A498 renal. Further, in the assay with CCRF-CEM leukemia, the growth is 78.8%.
As for `CC(=O)O[C@H]1CC[C@@]2(C)[C@@H](CC[C@@H]3[C@@H]2CC[C@@]2(C)[C@H]3CC[C@]2(O)C(C)=O)C1`, the growth in the assay with HCT-15 colon was 102%; with HT29 colon, 107%; with SNB-75 CNS, 94.9%; with SNB-19 CNS, 102%; in the assay with U251 CNS, 94%; with PC-3 prostate it was 95.7%. For the same compound, the growth with SK-MEL-5 melanoma was 94%; in the assay with UACC-62 melanoma it was 91%; with LOX IMVI melanoma, 99.2%; in the assay with SK-MEL-28 melanoma it was 103%; in the assay with SK-MEL-2 melanoma, 117%; in the assay on EKVX NSCLC it was 87.1%. For the same compound, the growth in the assay on SN12C renal was 96.4%; with UO-31 renal, 92.7%; in the assay with TK-10 renal, 99.2%; in the assay on ACHN renal it was 88.6%; in the assay with CAKI-1 renal, 99.3%; in the assay with A498 renal, 90%. The growth in the assay on CCRF-CEM leukemia is 98.9%.
